Pf Dd2 growth: inhibitors of Plasmodium falciparum Dd2 growth | P. falciparum Dd2 growth, SYBR Green, 72 h | Potency, µM (doses to about 28.9 µM), most hits filed as inhibitors | 4.3% of 120,000 active; active = well fitted inhibition curve with a large enough effect; note: nearly all actives have a fitted effect of over 65% in size
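Readout: SYBR Green fluorescence, 485 nm excitation, 535 nm emission, after ~16 h lysis at 37C. Before that, Dd2-infected red cells (2.5% hematocrit) grew 72 h with compound, 29 uM top final concentration.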
Of the large screens only hits and unclear results are named; the others gave an inactive call; ! = a repeat was not active. Shown is part of a subset that was picked to be rich in hits.

CCc1nnsc1C(=O)N1CCc2nc(NC)nc(C(=O)N3CCCC3)c2C1	none
Cc1ccc(CN2CCc3nc(N4CCN(c5ccccc5F)CC4)ncc3C2)cc1C	none
COc1ccc(CC(=O)N2CC(c3nnc(C(C)C)o3)C3(CCOCC3)C2)cc1Cl (stereo not drawn)	none
O=C(c1ccccc1)N1CCc2nc(-c3ccc(Cl)cc3)nc(-c3ccccc3)c2C1	none
Cc1ccc(-c2nc3ccccn3c2Nc2ccc3c(c2)OCCO3)o1	none
COc1ccc(C)cc1NC(=O)CSc1ccc(-c2ccccn2)nn1	Pf Dd2 growth 8.9µM
CC(C)c1ccc(NC(=O)Cn2c(=O)n(Cc3nc(-c4ccccc4)no3)c(=O)c3cc4c(cc32)OCO4)cc1	none
CCn1cc(-c2ccc(Cl)cc2)cc1C(=O)O	none
CC(C)CCNC(=O)Cn1nc(N2CCN(c3ccccc3)CC2)ccc1=O	none
CCOc1ccc(/C=C/c2nc3ccccc3n2S(=O)(=O)c2ccc(Br)cc2)cc1	Pf Dd2 growth 11.2µM
CCN(CC)C(=O)c1c(NC(=O)c2cccc(C)c2)sc2c1CCC(C)C2 (stereo not drawn)	none
Cc1nc2c(c(-c3ccc(Cl)cc3)n1)CCN(C(=O)Nc1ccccc1)CC2	none
COc1ccc(C(=O)N2CCCC(c3nc(-c4cnccn4)no3)CCNC(=O)CC2)cc1F (stereo not drawn)	none
CCCCCNc1ncnc2c1CN(c1ccc(OC)cc1)C(=O)CN2C	none
COC(=O)[C@@H]1Cc2ncn(Cc3ccccc3)c2CN1S(=O)(=O)c1cccc(C(F)(F)F)c1	none
CCCN(C)c1nccnc1OC1CCN(C(=O)c2ccc(F)cc2)C1 (stereo not drawn)	Pf Dd2 growth 10µM
COc1ccc(NC(=O)CN2CCN(CC(=O)Nc3ccccc3F)CC2)c(OC)c1	none
O=C1[C@@H]2C[C@@H](CN2C(=O)Cc2ccccc2)Oc2ccccc2N1CC1CC1	none
CCOc1ccccc1CN1CCC2(CCN(C(=O)c3cccc(OC)c3)CC2)Oc2ccccc21	none
CCCCCCSc1nnc2c(n1)OC(C)Nc1ccc(Br)cc1-2 (stereo not drawn)	none
O=C(Nc1ccc(Br)cc1F)N1CC=C(c2c[nH]c3ccccc23)CC1	none
COc1ccc(Cl)cc1C(=O)N1CCc2nc3cc(-c4ccccc4)[nH]n3c(=O)c2C1	none
CCc1noc(-c2cn(C3CCN(C(=O)C(C)Oc4ccc(Cl)cc4)CC3)nn2)n1 (stereo not drawn)	none
O=C(Cc1ccccc1)N1CCC2(CC1)CC(N(Cc1ccccc1)C1CC1)CCO2 (stereo not drawn)	none
Cc1ccc(C(=O)N2CCC(CCC(=O)O)CC2)cc1	none
CC1CCN(CCNC(=O)c2ccc(Cn3c(SCc4ccccc4)nc4cccnc43)cc2)CC1	Pf Dd2 growth 10µM
CCOc1ccccc1NC(=O)CSc1nc2cc(OC)c(OC)cc2c2nc(-c3ccccc3)nn12	none
COc1cc(NC(=O)c2ccc3c(Cl)c4c(nc3c2)CCC4)cc(OC)c1OC	none
COC[C@@H]1CN(C(=O)c2ccc3ncccc3c2)C[C@H]1c1ccccn1	none
O=C(c1ccc(Cl)nc1)N1CCC2(C1)C(=O)N(CCc1ccccc1)c1ccccc12 (stereo not drawn)	Pf Dd2 growth 13µM!
COc1ccc(-c2cc(N3CCC(NC(=O)COc4ccccc4C)CC3)n[nH]2)cc1	none
CN1CCN(C(=O)[C@@H]2CCC[C@@H](NC3CCOCC3)CN(C)C(=O)C2)CC1	none
Cc1ccc(CN2CCC(N3CC(OCC4CC4)C34CCOCC4)CC2)s1 (stereo not drawn)	Pf Dd2 growth 10µM
CC(=O)NCCC(=O)N1Cc2ccccc2CC2(CCN(Cc3cccnc3)C2)C1 (stereo not drawn)	none
CC(C)NC(=O)N(C1CC1)C1CCOC2(CCN(C(=O)C3CCCC3)CC2)C1 (stereo not drawn)	none
CCN(CC)C(=O)CC1COc2ccc(C(=O)NCCOC)cc2N1C (stereo not drawn)	none
Cc1ccc(Cl)cc1N1CCN(C(=O)CCc2nnc3n(C)c(=O)c4ccccc4n23)CC1	none
Cc1ccsc1CN1CCc2n[nH]c(=O)n2CC1	none
O=C(Cn1c(=O)c2c(n1Cc1ccccc1)CN(Cc1ccccc1)CC2)NCc1cccc(Cl)c1	none
COc1ccc(N2C(=O)CSC23CCN(C(=O)Nc2ccc(F)cc2F)CC3)cc1	none
COc1ccccc1-c1[nH]nc2ncc(C(=O)N3CCC(c4ccccc4)CC3)nc12	Pf Dd2 growth 14.1µM
Cc1ccc(C2Cn3cnc(C(=O)N4CCC(C(=O)NCc5cccc(F)c5)CC4)c3CO2)cc1 (stereo not drawn)	none
COc1ccc(N2CC(C(=O)N3CCC(C(=O)NCc4ccc(F)cc4)C3)NC2=O)cc1 (stereo not drawn)	none
Cc1nc2c(c(-c3ccc(O)cc3)n1)CN(Cc1ccccc1)CCC2	Pf Dd2 growth 4.5µM
CCCc1nnc([C@H]2CCN(Cc3ccc(NC(C)=O)cc3)C2)o1	none
O=C(COCc1cc(-c2ccco2)on1)Nc1cccc(Cl)c1Cl	none
C=Cc1ccc(CSc2nc(-c3ccccc3Cl)nc3c2Cc2c(CO)cnc(C)c2O3)cc1	Pf Dd2 growth 6.31µM
COc1cccc(CCc2nc(-c3nnn4c3COC(c3ccc(Cl)cc3)C4)no2)c1 (stereo not drawn)	none
COc1ccccc1-n1cc(C(=O)N2CC(C)(C)C(C)(O)C2)cn1 (stereo not drawn)	none
CC(C)c1ccc(CN2CCC3(CC2)OC(=O)N(Cc2ncccn2)C3(C)c2ccccc2)cc1 (stereo not drawn)	none
CCNC(=O)N1CCc2c(c(-c3nncn3-c3ccccc3)nn2C)C1	none
O=C(c1ccccc1-c1nn[nH]n1)N1CCOCC(O)(CN2CCCC2)C1 (stereo not drawn)	none
Cc1ccc2c(C)c(C(=O)NCC(c3ccc(Cl)cc3)N3CCOCC3)oc2c1 (stereo not drawn)	none
CC1=C(C(=O)Nc2ccc(C)cc2C)C(c2ccc(C(C)C)cc2)n2nc(C(F)(F)F)nc2N1 (stereo not drawn)	Pf Dd2 growth 13µM
COCc1cc(C)nc2sc3c(c12)NC(c1ccc(O)c(OC)c1)N(c1ccccc1)C3=O (stereo not drawn)	none
O=C(CCC[C@@H]1[C@H]2CCCN3CCC[C@@H](CN1Cc1cccnc1)[C@@H]23)N1CCN(C2CCCC2)CC1	none
O=C(c1ccc(NCc2ccncc2)cc1)N1CCCC2(CCNCC2)CC1	none
Cc1oc2c(c1C(=O)NCc1cccnc1)CN(Cc1ccc(F)cc1)CC2	none
O=C(NCc1ccc(F)cc1)C1CCc2nnc(-c3ccc(Cl)nc3)n21 (stereo not drawn)	Pf Dd2 growth 7.1µM
O=C(Nc1ccccc1)Nc1ccc([C@H]2OCC(=O)N(Cc3ccc(F)cc3)[C@@H]2CO)cc1	none
COc1cccc(CN[C@H]2[C@H](O)[C@H](O)C[C@@H]2c2ccc(N3CCOCC3)nc2)c1	none
Cn1cc(CNCC2(COc3ccc(C(F)(F)F)cn3)C[C@@H](O)[C@@H](O)C2)cn1 (stereo partly drawn)	none
CN1CCN(C(=O)[C@@H]2CCC[C@@H](NC3CCC3)CN(C)C(=O)C2)CC1	none
O=C1CCCN1CCCN1C(=O)[C@H]2CN(Cc3ccc(F)c(Cl)c3)C[C@H]2C1=O	none
Cn1ccnc1CN1CCN(CC2(O)CNCCOC2)CC1 (stereo not drawn)	none
CN1[C@@H](CCC(=O)N2CCC(O)CC2)CNC(=O)[C@@H]2[C@H]1CCN2Cc1ccc(S(C)(=O)=O)cc1	none

Screening data as filed in PubChem BioAssay.
